# Measured values: PubChem BioAssay (Tox21)
# Values without a mark were called inactive. Records with an inconclusive call do not appear. Where a call stands in place of a potency, no number is given. The source made the active and inactive calls. Unless noted, calls come from the whole dose curve; as a rule, active = well fitted curve in the direction sought with a large enough effect in the repeat runs; inconclusive = weak or mixed curves; inactive = no such curve, though single readings can be large; an effect the other way counts as inactive or inconclusive.
# Columns and labels:
# [1] = qHTS assay to identify small molecule agonists of the hypoxia (HIF-1) signaling pathway - cell viability counter screen (AID 1224844; calls by dose curve; note: nearly all actives have a fitted effect of over 50% in size; note: potency is the fitted concentration of half-maximal effect)
# Summary of the method: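 Same wells as the HIF-1 reporter screen; ME-180 cells carrying HRE-bla, 17 hr treatment at 37C; CellTiter-Glo luminescence read after 30 min at room temperature.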
# [2] = qHTS assay to identify small molecule agonists of H2AX (AID 1224845; active = well fitted activation curve with a large enough effect in the signal ratio in the repeat runs, not every such curve was filed as active; the % refers to the signal ratio)
# Summary of the method: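 Wild-type CHO-K1 cells plated overnight, then exposed 3 hr at 37C to compounds at 15 concentrations (0.76% DMSO). Lysed, then HTRF anti-pH2AX(S139)-cryptate/anti-H2AX-d2 detection after 24 hr at room temperature; emissions 665 and 620 nm.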
# [3] = qHTS assay to identify small molecule agonists of H2AX - cell viability counter screen (AID 1224847; calls by dose curve; note: top concentration of the series differs between compounds; nearly all actives have a fitted effect of over 30% in size)
# Summary of the method: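 Compounds tested at 15 concentrations were incubated 3 hr at 37C with wild-type CHO-K1 cells; cellular ATP-based luminescence (CellTiter-Glo) indicated viability.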
# [4] = qHTS assay to identify small molecule antagonists of the estrogen related receptor (ERR) signaling pathway from Tox21 library (AID 1224848); note: nearly all actives have a fitted effect of over 50% in size; note: potency is the fitted concentration of half-maximal effect
# Summary of the method: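 First, 2,000 ERR cells per well were plated and held 6 h at 37 C/5% CO2. Next, compounds in DMSO were pinned in and left 18 h at 37 C. Finally, ONE-Glo was added and luminescence read after 30 min at room temperature.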
# [5] = qHTS assay to identify small molecule agonists of the estrogen related receptor (ERR) signaling pathway from Tox21 library (AID 1224849; calls by dose curve; note: nearly all actives have a fitted effect of over 15% in size); conditions: ERR reporter cell line, ONE-Glo luciferase, 18 h; at 92.4 µM (top of the series) unless noted
# Summary of the method: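 Reporter cells (ERR, NTP source) treated with Tox21 10K compounds 18 h, 37 C. Readout: ONE-Glo luminescence, 30 min RT.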
# [6] = A CellTox Green Cytotoxicity Assay to monitor cytotoxicity in HEK293 cells - 0 hour (AID 1224869); note: nearly all actives have a fitted effect of over 50% in size
# Summary of the method: (§1)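 Homogeneous no-lysis format: HEK293 cell suspension mixed with CellTox Green reagent, seeded, incubated 5 h at 37 C/5% CO2, then dosed by pintool with compound in DMSO.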
# [7] = qHTS RealTime-Glo MT Cell Viability Assay in HepG2 cells - 40 hour (AID 1224870); note: nearly all actives have a fitted effect of over 50% in size
# Summary of the method: (§2)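 HepG2 cells mixed with RealTime-Glo MT reagents (NanoLuc plus cell-permeant prosubstrate) were seeded at 600 cells/well, incubated 5 h at 37 C/5% CO2, then pinned with compounds in DMSO; nonlytic luminescence tracked viability during 40 h treatment.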
# [8] = A CellTox Green Cytotoxicity Assay to monitor cytotoxicity in HEK293 cells - 40 hour (AID 1224871); note: nearly all actives have a fitted effect of over 45% in size
# Summary of the method: as §1
# [9] = qHTS RealTime-Glo MT Cell Viability Assay in HEK293 cells - 16 hour (AID 1224872)
# Summary of the method: (§3)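 Homogeneous bioluminescent viability format in HEK293 cells (600 cells/well). Following 5 h at 37 C/5% CO2, 23 nL compound was pintooled; the signal was measured repeatedly during 40 h incubation.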
# [10] = qHTS RealTime-Glo MT Cell Viability Assay in HepG2 cells - 8 hour (AID 1224873); note: nearly all actives have a fitted effect of over 55% in size
# Summary of the method: as §2
# [11] = qHTS RealTime-Glo MT Cell Viability Assay in HEK293 cells - 40 hour (AID 1224874); conditions: RealTime-Glo luminescence; max response: active compounds read low; note: nearly all actives have a fitted effect of over 50% in size
# Summary of the method: (§4)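 Measured as luminescence from the same continuously cultured HEK293 wells at successive time points (0, 8, 16, 24, 32, 40 h) after compound addition. Reagent present from seeding; dosing at 5 h; incubation 37 C.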
# [12] = A CellTox Green Cytotoxicity Assay to monitor cytotoxicity in HEK293 cells - 24 hour (AID 1224875); note: nearly all actives have a fitted effect of over 45% in size
# Summary of the method: as §1
# [13] = A CellTox Green Cytotoxicity Assay to monitor cytotoxicity in HepG2 cells - 16 hour (AID 1224876); note: nearly all actives have a fitted effect of over 45% in size
# Summary of the method: (§5)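 Fluorescent DNA-binding dye, 600 HepG2 cells/well, 5 h preincubation then compound in DMSO; same plates read at 0–40 h, 37 C.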
# [14] = A CellTox Green Cytotoxicity Assay to monitor cytotoxicity in HepG2 cells - 24 hour (AID 1224878); note: nearly all actives have a fitted effect of over 45% in size
# Summary of the method: as §5
# [15] = A CellTox Green Cytotoxicity Assay to monitor cytotoxicity in HepG2 cells - 40 hour (AID 1224879); note: nearly all actives have a fitted effect of over 40% in size
# Summary of the method: as §5
# [16] = qHTS RealTime-Glo MT Cell Viability Assay in HEK293 cells - 0 hour (AID 1224880)
# Summary of the method: as §4
# [17] = qHTS assay to identify small molecule agonists of the hypoxia (HIF-1) signaling pathway (AID 1224846; active = well fitted activation curve with a large enough effect in the signal ratio in the repeat runs, not every such curve was filed as active; the % refers to the signal ratio)
# Summary of the method: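 In ME-180 cells bearing an HRE-bla construct, 17 h treatment with DMSO-dissolved compounds at 37C was followed by CCF4-AM loading to quantify reporter induction.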
# [18] = qHTS RealTime-Glo MT Cell Viability Assay in HepG2 cells - 24 hour (AID 1224867); note: nearly all actives have a fitted effect of over 50% in size
# Summary of the method: (§6)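 Cell number in HepG2 cultures estimated from NanoLuc luminescence generated by metabolic reduction of a prosubstrate by living cells. The homogeneous, nonlytic format allowed repeated reads at 0, 8, 16, 24, 32 and 40 h of compound exposure.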
# [19] = qHTS RealTime-Glo MT Cell Viability Assay in HEK293 cells - 32 hour (AID 1224868)
# Summary of the method: as §3
# [20] = qHTS RealTime-Glo MT Cell Viability Assay in HepG2 cells - 32 hour (AID 1224877); note: nearly all actives have a fitted effect of over 55% in size
# Summary of the method: as §6
structure (smiles),measurement,setting,value
CC(C)NCC(O)c1cc(O)cc(O)c1 (stereo not given),Potency,[1],inactive
same,Potency,[2],inactive
same,Potency,[3],inactive
same,Potency,[4],inactive
same,"activity change, positive = activation",[5],10.5% [at 42.5 µM]
same,Potency,[6],inactive
same,Potency,[7],inactive
same,Potency,[8],inactive
same,Potency,[9],inactive
same,Potency,[10],inactive
same,max response,[11],1.47%
same,Potency,[12],inactive
same,Potency,[13],inactive
same,Potency,[14],inactive
same,Potency,[15],inactive
same,Potency,[16],inactive
O=C(C(=O)c1ccc(Br)cc1)c1ccc(Br)cc1,"activity change, negative = cytotoxicity",[1],-11.6% [at 15.8 µM]
same,activation,[17],-1.03% [at 15.8 µM]
same,"activity change, negative = cytotoxicity",[3],0.693% [at 31.6 µM]
same,"activity, negative = inhibition",[4],-0.511% [at 19 µM]
same,"activity change, positive = activation",[5],0.063% [at 19 µM]
same,"activity change, negative = cytotoxicity",[18],-0.799% [at 15.8 µM]
same,"activity change, negative = cytotoxic",[19],3.98% [at 15.8 µM]
same,cytotoxicity,[6],1.99% [at 15.8 µM]
same,"activity change, negative = cytotoxic",[7],6.88% [at 15.8 µM]
same,"activity change, negative = cytotoxicity",[9],5.77% [at 15.8 µM]
same,"viability change, negative = cytotoxic",[10],-3.19% [at 15.8 µM]
same,max response,[11],0.201%
same,activity change,[12],"-0.496% [at 15.8 µM, active compounds read high]"
same,cytotoxicity increase,[13],-6.44% [at 15.8 µM]
same,"activity change, negative = cytotoxic",[20],2.16% [at 15.8 µM]
same,cytotoxicity,[14],-10% [at 15.8 µM]
same,cytotoxicity increase,[15],-10.2% [at 15.8 µM]
same,"activity change, negative = cytotoxicity",[16],-3.2% [at 15.8 µM]
CCCc1ccccc1,Potency,[1],inactive
same,Potency,[2],inactive
same,Potency,[3],inactive
same,Potency,[4],inactive
same,"activity change, positive = activation",[5],2.82%
same,Potency,[18],inactive
same,Potency,[19],inactive
same,Potency,[6],inactive
same,Potency,[7],inactive
same,Potency,[10],inactive
same,max response,[11],0.274%
same,Potency,[12],inactive
same,Potency,[20],inactive
same,Potency,[14],inactive
same,Potency,[15],inactive
same,Potency,[16],inactive
c1ccc(-c2nc[nH]c2-c2ccccc2)cc1,Potency,[1],inactive
same,Potency,[2],inactive
same,Potency,[3],inactive
same,Potency,[18],inactive
same,Potency,[19],inactive
same,Potency,[6],inactive
same,Potency,[7],inactive
same,Potency,[9],inactive
same,Potency,[10],inactive
same,max response,[11],-25%
same,Potency,[12],inactive
same,Potency,[20],inactive
same,Potency,[16],inactive
CCCCCCCCC(CO)CCCCCC (stereo not given),Potency,[1],inactive
same,Potency,[2],inactive
same,Potency,[3],inactive
same,Potency,[4],inactive
same,"activity change, positive = activation",[5],4.04%
same,Potency,[19],inactive
same,Potency,[6],inactive
same,Potency,[7],inactive
same,Potency,[8],inactive
same,Potency,[9],inactive
same,Potency,[10],inactive
same,max response,[11],1.58%
same,Potency,[12],inactive
same,Potency,[13],inactive
same,Potency,[20],inactive
same,Potency,[14],inactive
same,Potency,[15],inactive
same,Potency,[16],inactive
COc1ccc([C@@H]2Sc3ccccc3N(CCN(C)C)C(=O)[C@@H]2OC(C)=O)cc1,Potency,[1],21.3 µM (active)
same,Potency,[2],inactive
same,Potency,[4],16.8 µM (active)
same,"activity change, positive = activation",[5],-33.7% [at 42.5 µM]
same,Potency,[18],inactive
same,Potency,[6],inactive
same,Potency,[7],inactive
same,Potency,[8],inactive
same,Potency,[10],inactive
same,Potency,[12],inactive
same,Potency,[13],inactive
same,Potency,[14],inactive
same,Potency,[15],inactive
same,Potency,[16],inactive
CC1CCc2cc(F)cc3c(=O)c(C(=O)O)cn1c23 (stereo not given),Potency,[1],inactive
same,Potency,[2],inactive
same,Potency,[3],inactive
same,Potency,[18],inactive
same,Potency,[6],inactive
same,Potency,[7],inactive
same,Potency,[8],inactive
same,Potency,[9],inactive
same,Potency,[10],inactive
same,max response,[11],7.68%
same,Potency,[12],inactive
same,Potency,[13],inactive
same,Potency,[14],inactive
same,Potency,[15],inactive
same,Potency,[16],inactive
